The full list was thinned out, with the strongest signals kept by preference.
Tests used:
Assay in all cases: glycan array binding signal (z-score within array); higher = stronger binding
Conditions in all cases: glycan notation: IUPAC condensed, linker removed
[1] = biological target: Fuc(a1-2)Gal6S(b1-3)GlcNAc6S
How it was run: (§1)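 Columns mapping to the same glycan were averaged after glycan names were converted to IUPAC-condensed notation. The data come from 3228 arrays in the Consortium for Functional Glycomics database, limited to those with an available protein sequence. Binding is reported as a within-array Z-score averaged across arrays of one protein sequence and across linkers.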

[2] = biological target: Fuc(a1-2)[Gal(a1-3)]Gal(b1-3)GlcNAc(b1-2)Man(a1-3)[Fuc(a1-2)[Gal(a1-3)]Gal(b1-3)GlcNAc(b1-2)Man(a1-6)]Man(b1-4)GlcNAc(b1-4)[Fuc(a1-6)]GlcNAc
How it was run: as §1

[3] = biological target: Fuc(a1-2)[GalNAc(a1-3)]Gal(b1-4)[Fuc(a1-3)]GlcNAc(b1-3)GalNAc
How it was run: as §1

[4] = biological target: Fuc(a1-3)[Gal(b1-4)]GlcNAc
How it was run: as §1

[5] = biological target: Fuc(a1-3)[Gal(b1-4)]GlcNAc(b1-3)Gal(b1-4)[Fuc(a1-3)]GlcNAc
How it was run: as §1

[6] = biological target: Fuc(a1-3)[Gal(b1-4)]GlcNAc(b1-3)Gal(b1-4)[Fuc(a1-3)]GlcNAc(b1-3)Gal(b1-4)[Fuc(a1-3)]GlcNAc
How it was run: as §1

[7] = biological target: Gal(a1-4)Gal(b1-4)GlcNAc(b1-2)Man(a1-3)[Gal(a1-4)Gal(b1-4)GlcNAc(b1-2)Man(a1-6)]Man(b1-4)GlcNAc(b1-4)GlcNAc
How it was run: as §1

Gal(b1-2)Gal = biological target: Gal(b1-2)Gal
How it was run: as §1

[8] = biological target: Gal(b1-3)[Fuc(a1-4)]GlcNAc(b1-6)GalNAc
How it was run: as §1

[9] = biological target: Gal(b1-3)[Neu5Ac(a2-6)]GalNAc
How it was run: as §1

[10] = biological target: Gal(b1-4)GlcNAc(b1-2)Man(a1-3)[Gal(b1-4)GlcNAc(b1-2)Man(a1-6)]Man(b1-4)GlcNAc(b1-4)[Fuc(a1-6)]GlcNAc
How it was run: as §1

[11] = biological target: Gal(b1-4)GlcNAc(b1-2)Man(a1-6)[Man(a1-3)]Man(b1-4)GlcNAc(b1-4)GlcNAc
How it was run: as §1

[12] = biological target: Gal(b1-4)GlcNAc(b1-3)Gal(b1-4)GlcNAc
How it was run: as §1

[13] = biological target: Gal(b1-4)GlcNAc(b1-3)Gal(b1-4)GlcNAc(b1-3)Gal(b1-4)GlcNAc(b1-3)Gal(b1-4)GlcNAc(b1-3)Gal(b1-4)GlcNAc(b1-2)Man(a1-3)[Gal(b1-4)GlcNAc(b1-3)Gal(b1-4)GlcNAc(b1-3)Gal(b1-4)GlcNAc(b1-3)Gal(b1-4)GlcNAc(b1-3)Gal(b1-4)GlcNAc(b1-2)Man(a1-6)]Man(b1-4)GlcNAc(b1-4)GlcNAc
How it was run: as §1

[14] = biological target: Gal(b1-4)GlcNAc(b1-3)Gal(b1-4)GlcNAc(b1-3)Gal(b1-4)GlcNAc(b1-3)Gal(b1-4)GlcNAc(b1-3)Gal(b1-4)GlcNAc(b1-2)Man(a1-3)[Gal(b1-4)GlcNAc(b1-3)Gal(b1-4)GlcNAc(b1-3)Gal(b1-4)GlcNAc(b1-3)Gal(b1-4)GlcNAc(b1-3)Gal(b1-4)GlcNAc(b1-2)Man(a1-6)]Man(b1-4)GlcNAc(b1-4)[Fuc(a1-6)]GlcNAc
How it was run: as §1

[15] = biological target: Gal(b1-4)GlcNAc(b1-3)Gal(b1-4)GlcNAc(b1-3)Gal(b1-4)GlcNAc(b1-3)Gal(b1-4)GlcNAc(b1-3)Gal(b1-4)GlcNAc(b1-3)Gal(b1-4)GlcNAc(b1-2)Man(a1-3)[Gal(b1-4)GlcNAc(b1-3)Gal(b1-4)GlcNAc(b1-3)Gal(b1-4)GlcNAc(b1-3)Gal(b1-4)GlcNAc(b1-3)Gal(b1-4)GlcNAc(b1-3)Gal(b1-4)GlcNAc(b1-2)Man(a1-6)]Man(b1-4)GlcNAc(b1-4)GlcNAc
How it was run: as §1

[16] = biological target: Gal(b1-4)GlcNAc(b1-3)[GlcNAc(b1-6)]Gal(b1-4)GlcNAc
How it was run: as §1

Gal3S6S(b1-4)GlcNAc6S = biological target: Gal3S6S(b1-4)GlcNAc6S
How it was run: as §1

Gal4S6S(b1-4)GlcNAc = biological target: Gal4S6S(b1-4)GlcNAc
How it was run: as §1

Gal6S(b1-3)GlcNAc6S = biological target: Gal6S(b1-3)GlcNAc6S
How it was run: as §1

GalNAc(b1-4)GlcNAc6S = biological target: GalNAc(b1-4)GlcNAc6S
How it was run: as §1

GlcA(b1-3)Gal = biological target: GlcA(b1-3)Gal
How it was run: as §1

[17] = biological target: GlcNAc(b1-2)Man(a1-3)[GlcNAc(b1-4)][GlcNAc(b1-2)Man(a1-6)]Man(b1-4)GlcNAc(b1-4)GlcNAc
How it was run: as §1

[18] = biological target: GlcNAc(b1-3)Gal(b1-4)GlcNAc
How it was run: as §1

[19] = biological target: GlcNAc(b1-3)Gal(b1-4)GlcNAc(b1-3)Gal(b1-4)GlcNAc(b1-2)Man(a1-3)[GlcNAc(b1-3)Gal(b1-4)GlcNAc(b1-3)Gal(b1-4)GlcNAc(b1-2)Man(a1-6)]Man(b1-4)GlcNAc(b1-4)GlcNAc
How it was run: as §1

[20] = biological target: GlcNAc(b1-3)Gal(b1-4)GlcNAc(b1-3)Gal(b1-4)GlcNAc(b1-3)Gal(b1-4)GlcNAc(b1-2)[GlcNAc(b1-3)Gal(b1-4)GlcNAc(b1-3)Gal(b1-4)GlcNAc(b1-3)Gal(b1-4)GlcNAc(b1-6)]Man(a1-6)[GlcNAc(b1-3)Gal(b1-4)GlcNAc(b1-3)Gal(b1-4)GlcNAc(b1-3)Gal(b1-4)GlcNAc(b1-2)Man(a1-3)]Man(b1-4)GlcNAc(b1-4)[Fuc(a1-6)]GlcNAc
How it was run: as §1

[21] = biological target: GlcNAc(b1-3)Gal(b1-4)GlcNAc(b1-3)Gal(b1-4)GlcNAc(b1-3)Gal(b1-4)GlcNAc(b1-3)Gal(b1-4)GlcNAc(b1-2)Man(a1-3)[GlcNAc(b1-3)Gal(b1-4)GlcNAc(b1-3)Gal(b1-4)GlcNAc(b1-3)Gal(b1-4)GlcNAc(b1-3)Gal(b1-4)GlcNAc(b1-2)Man(a1-6)]Man(b1-4)GlcNAc(b1-4)[Fuc(a1-6)]GlcNAc
How it was run: as §1

[22] = biological target: Man(a1-2)Man(a1-6)[Man(a1-3)]Man(a1-6)[Man(a1-2)Man(a1-2)Man(a1-3)]Man(b1-4)GlcNAc(b1-4)GlcNAc
How it was run: as §1

Man(a1-3)[Man(a1-6)]Man = biological target: Man(a1-3)[Man(a1-6)]Man
How it was run: as §1

[23] = biological target: Man(a1-3)[Man(a1-6)]Man(b1-4)GlcNAc(b1-4)GlcNAc
How it was run: as §1

[24] = biological target: Neu5Ac(a2-3)Gal(b1-3)GlcNAc(b1-2)[Neu5Ac(a2-3)Gal(b1-3)GlcNAc(b1-4)]Man(a1-6)[Neu5Ac(a2-3)Gal(b1-3)GlcNAc(b1-2)Man(a1-3)]Man(b1-4)GlcNAc(b1-4)GlcNAc
How it was run: as §1

[25] = biological target: Neu5Ac(a2-3)Gal(b1-3)[Neu5Ac(a2-6)]GalNAc
How it was run: as §1

[26] = biological target: Neu5Ac(a2-3)Gal(b1-4)GlcNAc(b1-3)Gal
How it was run: as §1

[27] = biological target: Neu5Ac(a2-3)Gal6S(b1-4)GlcNAc
How it was run: as §1

[28] = biological target: Neu5Ac(a2-6)Gal(b1-4)GlcNAc(b1-3)Gal(b1-4)GlcNAc(b1-2)Man(a1-3)[Neu5Ac(a2-6)Gal(b1-4)GlcNAc(b1-3)Gal(b1-4)GlcNAc(b1-2)Man(a1-6)]GalNAc
How it was run: as §1

[29] = biological target: Neu5Ac(a2-6)Gal(b1-4)GlcNAc6S
How it was run: as §1

[30] = biological target: Neu5Gc(a2-3)Gal(b1-4)GlcNAc(b1-3)Gal(b1-4)GlcNAc(b1-2)Man(a1-3)[Neu5Gc(a2-3)Gal(b1-4)GlcNAc(b1-3)Gal(b1-4)GlcNAc(b1-2)Man(a1-6)]Man(b1-4)GlcNAc(b1-4)GlcNAc
How it was run: as §1

[31] = biological target: Neu5Gc(b2-6)Gal(b1-4)GlcNAc
How it was run: as §1

B1: MUB70 (Lactobacillus reuteri) (protein)
chain: CVHVQYIDGETDQMLRQDDLDGYTDETIPYSTAEGIKKFEGDGYELFKDNFPAGEKFDNDDTNDQFYTVIF
For B1, the “glycan array binding signal (z-score)” value [1] was 2.39, the “glycan array binding signal (z-score)” value [2] was -0.317 and the “glycan array binding signal (z-score)” value [3] was -0.274. For the same binder, the “glycan array binding signal (z-score)” value [4] was -0.273, the “glycan array binding signal (z-score)” value [5] was -0.143 and the “glycan array binding signal (z-score)” value [6] was -0.805. The “glycan array binding signal (z-score)” value [7] was 0.445, the “glycan array binding signal (z-score)” value (Gal(b1-2)Gal) was 2.16 and the “glycan array binding signal (z-score)” value [8] was -0.459. The “glycan array binding signal (z-score)” value [9] was 0.618, the “glycan array binding signal (z-score)” value [10] was -0.056 and the “glycan array binding signal (z-score)” value [11] was 0.734. For the same binder, the “glycan array binding signal (z-score)” value [12] was -0.399, the “glycan array binding signal (z-score)” value [13] was 0.479 and the “glycan array binding signal (z-score)” value [14] was 2.07. The “glycan array binding signal (z-score)” value [15] was 2.37, the “glycan array binding signal (z-score)” value [16] was -0.071 and the “glycan array binding signal (z-score)” value (Gal3S6S(b1-4)GlcNAc6S) was 3.78. For the same binder, the “glycan array binding signal (z-score)” value (Gal4S6S(b1-4)GlcNAc) was 1.99, the “glycan array binding signal (z-score)” value (Gal6S(b1-3)GlcNAc6S) was 4.49 and the “glycan array binding signal (z-score)” value (GalNAc(b1-4)GlcNAc6S) was 0.276. For the same binder, the “glycan array binding signal (z-score)” value (GlcA(b1-3)Gal) was -0.592, the “glycan array binding signal (z-score)” value [17] was 0.036 and the “glycan array binding signal (z-score)” value [18] was -0.453. For the same binder, the “glycan array binding signal (z-score)” value [19] was 2.17, the “glycan array binding signal (z-score)” value [20] was 0.94 and the “glycan array binding signal (z-score)” value [21] was 0.523. The “glycan array binding signal (z-score)” value [22] was 0.042, the “glycan array binding signal (z-score)” value (Man(a1-3)[Man(a1-6)]Man) was -0.052 and the “glycan array binding signal (z-score)” value [23] was -0.322. For the same binder, the “glycan array binding signal (z-score)” value [24] was 6.11, the “glycan array binding signal (z-score)” value [25] was 1.18 and the “glycan array binding signal (z-score)” value [26] was 0.155. The “glycan array binding signal (z-score)” value [27] was -0.909, the “glycan array binding signal (z-score)” value [28] was 0.348 and the “glycan array binding signal (z-score)” value [29] was 2.67. For the same binder, the “glycan array binding signal (z-score)” value [30] was 1.95 and the “glycan array binding signal (z-score)” value [31] was 0.109.
